This is a sample that favours compounds with a hit; in the whole collection about 2.1% have one here.
PD-1 reverse act: activators reversing PD-1 mediated T-cell inhibition | activation, % (no concentration beside the values) | 29,000 tested, under 10 active | AID 2316 | primary human CD4 T cells, PD-L1 beads, CellTiter-Glo 96 h; call rule not given here;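 further: 0% = median vehicle wells and 100% = positive control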
YB-1 expr inh: YB-1 expression inhibition. U2OS, qRT-PCR YB-1 vs CDIP delta delta Cp, 16 h; active compounds read high; zero = DMSO, each unit about twofold. delta delta Cp (YB-1 minus CDIP) (test concentration not listed). 30,000 tested, 0.37% active;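 active means delta delta Cp rounded down to an integer at or above 3, about 3 SD of DMSO wells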;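 further: higher means less YB-1 transcript or more CDIP transcript relative to DMSO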
ROS inducer: raises reactive oxygen species in U2OS cancer cells; ROS induction (% of piperlongumine), % at 10 µM; 46,000 tested, 2% active; U2OS ROS induction, H2DCF-DA fluorescence; in the data active means ROS induction above about 79%, passing the limit was not always enough; inconclusive means no clear call, values can overlap the other calls;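 further: 0% = DMSO vehicle median and 100% = reference compound median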
* marks the source's active call; other numbers are inactive results; ? = inconclusive; · = no result given.

SMILES	PD-1 reverse act	YB-1 expr inh	ROS inducer
CCCCn1c(SCC)nc2sc3c(c2c1=O)CCCC3	·	·	6.9
O=C(CNC(=S)N(Cc1ccccc1)Cc1cccs1)NC1CCCCC1	·	·	-5.4
COC(=O)c1ccccc1NC(=O)CSc1nnc(-c2ccccc2O)n1-c1ccccc1	0.3	·	16.0
CC(Oc1cccc(NC(=O)c2ccc(Br)cc2)c1)C(=O)c1ccccc1 (centres undefined)	0.7	·	-0.8
O=c1[nH]c(=O)n(Cc2c(Cl)cccc2Cl)cc1F	·	·	8.2
CS(=O)(=O)N(CC(=O)Nc1c(F)cccc1F)c1ccc(Br)cc1	2.4	·	·
C[C@@H]1CN([C@@H](C)CO)C(=O)Cc2cc(NC(=O)CCCCCC(=O)Nc3ccccc3N)ccc2O[C@@H]1CN(C)S(=O)(=O)c1ccc(F)cc1	2.9	-0.0978	0.9
C=CCNC(=O)CSc1nnc(-c2ccc3nonc3c2)n1C	·	·	-1.1
Cc1noc(C)c1NC(=O)Nc1ccc2c(c1)C(=O)N([C@H](C)CO)C[C@@H](C)[C@H](CN(C)C(=O)Nc1c(C)noc1C)O2	·	0.0662	104.8*
CCCc1cc(N2CCN(c3ccccc3)CC2)n2c(nc3ccccc32)c1C#N	·	·	48.1
Cc1ccc(-c2nn3c(C)nnc3c3ccccc23)cc1S(=O)(=O)NCc1ccco1	-4.0	·	125.0*
CCOC(=O)c1c(NC(=O)c2nc3nc(C)cc(C(F)F)n3n2)sc2c1CCCC2	6.2	·	165.5*
COc1cc(/C=C/C=O)cc(OC)c1O	·	0.00793	5.0
O=C(CCN1C(=O)C2C3c4ccccc4C(c4ccccc43)C2C1=O)Oc1cccc2cccnc12 (centres undefined)	-15.7	·	·
COc1ccc(C(c2cn(C)c3ccccc23)c2cn(C)c3ccccc23)c(OC)c1OC	3.3	·	-9.2
O=C(O)Cc1ccc(NC(=O)c2cccnc2C(=O)O)cc1	0.3	·	1.0
CCCn1nnc(NC(=O)COc2ccc(Br)cc2)n1	4.7	·	-7.2
COc1ccc(NC(=O)Nc2ccc3c(c2)C(=O)N([C@H](C)CO)C[C@H](C)[C@@H](CN(C)Cc2ccc(C(=O)O)cc2)OCCCC[C@@H](C)O3)cc1	2.1	-0.259	47.8
COc1ccc(C#Cc2cnc3c(c2)C(=O)N([C@H](C)CO)C[C@H](C)[C@H](CN(C)C(=O)Nc2c(C)noc2C)O3)cc1OC	·	0.0914	23.7
C[C@H]1CN([C@@H](C)CO)C(=O)Cc2cc(N(C)C)ccc2O[C@@H]1CN(C)Cc1ccc(C(=O)O)cc1	2.0	3.43e-05	112.6*
C[C@H](CO)N1C[C@H](C)[C@H](CN(C)Cc2ccccc2)Oc2ccc(NS(=O)(=O)c3ccc(Cl)cc3)cc2C1=O	-0.3	6.13*	-10.4
C[C@H]1CN([C@@H](C)CO)C(=O)c2cc(NS(=O)(=O)c3ccc(Cl)cc3)ccc2O[C@@H]1CN(C)Cc1ccc(C(F)(F)F)cc1	-5.6	0.227	80.6*
COC(=O)C(CC#Cc1ccc2c(c1)[C@]1(C(=O)N2)[C@H](C(=O)N2CCCCCCC2)[C@H]2C(=O)O[C@H](c3ccccc3)[C@H](c3ccccc3)N2[C@@H]1c1ccc(O)cc1)C(=O)OC	·	0.19	-3.3
C[C@@H]1CCCCO[C@H](CN(C)C(=O)C2CCCCC2)[C@@H](C)CN([C@H](C)CO)C(=O)c2cc(NS(=O)(=O)c3ccc(Cl)cc3)ccc2O1	·	0.293	35.1
Cc1noc(C)c1S(=O)(=O)Nc1ccc2c(c1)C(=O)N([C@H](C)CO)C[C@H](C)[C@@H](CN(C)S(=O)(=O)c1ccc(F)cc1)OCCCC[C@@H](C)O2	-4.8	-0.0369	126.3*
SMILES	PD-1 reverse act	YB-1 expr inh	ROS inducer
Cc1ccc(S(=O)(=O)Nc2ccc3c(c2)CC(=O)N([C@H](C)CO)C[C@@H](C)[C@@H](CN(C)S(=O)(=O)c2ccccc2)O3)cc1	-1.8	-0.306	-0.6
C[C@@H]1CN([C@@H](C)CO)C(=O)Cc2cc(NS(=O)(=O)c3cccs3)ccc2O[C@@H]1CN(C)C	-0.1	-0.215	128.3*
Cc1cc(C(=O)Nc2cccc3c2O[C@H](CN(C)Cc2ccc(Oc4ccccc4)cc2)[C@@H](C)CN([C@@H](C)CO)C3=O)n(C)n1	-2.0	-0.246	123.6*
C[C@@H]1CN([C@H](C)CO)C(=O)c2cccc(NC(=O)c3cnccn3)c2O[C@H]1CN(C)Cc1ccc(Oc2ccccc2)cc1	-1.7	-0.193	21.0
CCCCc1c(C)c(C#N)c2nc3ccccc3n2c1NCCN1CCOCC1	·	·	95.7*
CSc1nc2ccc(NS(=O)(=O)c3ccccc3C(F)(F)F)cc2s1	·	·	1.7
O=C1C(=O)N(CCCn2ccnc2)C(c2cccc(Br)c2)C1C(=O)c1ccccc1 (centres undefined)	·	·	-11.4
C[C@@H]1CCCCO[C@H](CN(C)CC2CCCCC2)[C@@H](C)CN([C@H](C)CO)C(=O)c2cc(NS(=O)(=O)c3ccccc3)ccc2O1	-5.2	-0.612	119.0*
C[C@H]1CN([C@@H](C)CO)C(=O)c2cccc(NC(=O)C3CCOCC3)c2O[C@@H]1CN(C)S(=O)(=O)c1cccs1	1.1	0.119	0.0
Cc1ccc(S(=O)(=O)N(C)C[C@@H]2Oc3ccc(NS(=O)(=O)c4ccccc4)cc3CC(=O)N([C@H](C)CO)C[C@@H]2C)cc1	-1.4	-0.808	129.7*
Cc1noc(C)c1NC(=O)N(C)C[C@@H]1Oc2ccc(NC(=O)Cn3cnnn3)cc2C(=O)N([C@H](C)CO)C[C@@H]1C	2.4	0.19	-8.9
COc1ccc(NC(=O)Nc2ccc3c(c2)C(=O)N([C@H](C)CO)C[C@H](C)[C@H](CN(C)Cc2ccc(C(=O)O)cc2)OCCCC[C@@H](C)O3)cc1	0.4	0.316	33.3
C=CCSc1n[nH]c(=O)n1-c1cccc(Cl)c1	·	·	-7.1
C[C@@H]1C[C@@H]2O[C@H]2/C=C/C=C\C(=O)Cc2c(Cl)c(O)cc(O)c2C(=O)O1	-7.2	0.639	139.5*
O=C(c1ccccc1Cl)N1CCN(c2ccc([N+](=O)[O-])c(NCc3cccnc3)c2)CC1	-2.4	·	78.7*
CC1(C)C=Cc2c(c3occc3c3oc(-c4ccccc4)cc(=O)c23)O1	1.0	0.195	223.2*
Cc1noc(C)c1-c1nc(CS(=O)(=O)Cc2ccc(Cl)cc2)no1	·	·	-8.3
C[C@H]1CN([C@@H](C)CO)C(=O)c2cc(NS(C)(=O)=O)ccc2O[C@H]1CN(C)S(=O)(=O)c1ccccc1	·	0.0173	-3.5
COc1ccc(CN(C)C[C@@H]2Oc3ccc(NC(=O)Nc4ccc(OC)cc4)cc3CC(=O)N([C@H](C)CO)C[C@@H]2C)cc1	·	0.224	-14.5
C[C@H](CO)N1C[C@H](C)[C@@H](CN(C)C(=O)Nc2ccc3c(c2)OCO3)Oc2ccc(NC(=O)Nc3cccc4ccccc34)cc2C1=O	0.0	-0.198	-8.7
O=C1N(CCS(=O)(=O)c2ccccc2)Cc2ccccc2C[C@]12N=C(c1ccc(OCCCO)cc1)O[C@@H]2c1ccccc1	·	0.417	99.1*

Bioassay records (PubChem)
